Shown is part of a subset that was picked to be rich in hits.
TDP1 cell CPT: qHTS for Inhibitors of human tyrosyl-DNA phosphodiesterase 1 (TDP1): qHTS in cells in presence of CPT. Potency, µM (doses to about 46.2 µM), for the others: top-dose activity change, negative = growth inhibition, hits mostly inhibitors. chicken DT40 Tdp1-/-;hTDP1 cells + 20 nM CPT, ATP luminescence, 48 h. hit rate 12% among 420,000; also: potency is read from the fitted curve at half-maximal effect; nearly all actives have a fitted effect of over 55% in size
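Cell growth measured by CellTiter-Glo luminescence after a minimum 48 h, 37 C compound exposure with 20 nM CPT in Tdp1-knockout DT40 cells stably expressing hTDP1, seeded 400/well; qHTS titration format.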
IL-1B inflam inh: qHTS for Inhibitors of Inflammasome Signaling: IL-1-beta AlphaLISA Primary Screen | activity change, % at 57.5 µM | AID 743279, 2014 | hit rate 4.7% among 360,000 | THP-1 LPS/ATP IL-1B secretion, AlphaLISA, 16 h; active compounds read low; in the data active = activity change below about -50%; inconclusive = mostly about -30% to -49%
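Secreted IL-1B measured by AlphaLISA bead assay after 16 h compound exposure of THP-1 cells; compounds (final up to 57.5 uM) added 1 h before LPS (250 ng/mL) and ATP (1.25 mM) stimulation; lower signal means less secretion.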
ALOX12 inh: Primary qHTS assay for inhibitors of human arachidonate 12S-lipoxygenase (ALOX12): Round 2; Polyunsaturated fatty acid lipoxygenase ALOX12 (Homo sapiens), P18054; purified 12hLO, xylenol orange hydroperoxide absorbance; Potency, µM (titrated, usually from 108 µM), for the others: top-dose activity change, negative = inhibition, hits mostly inhibitors; hit rate 1.1% among 580,000; AID 1671190, 2021; also: potency is read from the fitted curve at half-maximal effect
Target sequence (P18054 whole entry, looked up): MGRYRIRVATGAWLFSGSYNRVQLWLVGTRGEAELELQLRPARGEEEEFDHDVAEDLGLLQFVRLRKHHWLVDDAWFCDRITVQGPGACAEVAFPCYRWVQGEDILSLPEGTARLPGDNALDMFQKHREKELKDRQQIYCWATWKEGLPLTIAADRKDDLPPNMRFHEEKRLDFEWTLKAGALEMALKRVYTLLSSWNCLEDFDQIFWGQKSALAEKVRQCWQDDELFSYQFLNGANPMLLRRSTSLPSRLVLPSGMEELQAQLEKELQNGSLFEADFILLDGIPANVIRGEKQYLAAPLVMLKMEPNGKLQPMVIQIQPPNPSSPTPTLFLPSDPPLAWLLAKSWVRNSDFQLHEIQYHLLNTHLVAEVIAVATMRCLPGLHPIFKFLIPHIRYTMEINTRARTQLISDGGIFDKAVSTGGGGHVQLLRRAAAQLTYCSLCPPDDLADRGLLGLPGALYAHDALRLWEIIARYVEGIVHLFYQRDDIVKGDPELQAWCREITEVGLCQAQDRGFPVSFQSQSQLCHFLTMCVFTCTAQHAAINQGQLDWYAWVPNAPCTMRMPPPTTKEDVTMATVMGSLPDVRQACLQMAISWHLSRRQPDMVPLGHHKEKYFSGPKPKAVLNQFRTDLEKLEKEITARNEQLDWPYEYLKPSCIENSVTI
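Purified human 12hLO at 150 nM in 25 mM Hepes, 0.01% Triton X-100, pH 7.0, preincubated 15 min at room temperature with compound. Reaction started with 40 uM arachidonic acid, 30 min at room temperature. Hydroperoxide measured by Fe-xylenol orange, 573/405 nm absorbance ratio.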
HT1080-NT tox: qHTS for induction of synthetic lethality in tumor cells producing 2HG: qHTS for the HT-1080-NT fibrosarcoma cell line. AID 686970, 2013. Potency, µM (series often up to 46.1 µM), inactives show at the highest dose activity, negative = less viability, most hits filed as cytotoxic. HT-1080-NT fibrosarcoma viability, CellTiter-Glo ATP luminescence, 48 h. hit rate 1.6% among 360,000;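 also: NT is the 2HG producing partner of a matched IDH1 knockdown line; potency is read from the fitted curve at half-maximal effect; 0% = DMSO-treated cells and -100% = media-only wells without cells; nearly all actives have a fitted effect of over 55% in size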
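750 cells/well, RPMI + 5% FBS; 2 h settle, compound pin-transfer, 48 h at 37 degrees C. CellTiter-Glo 10 min RT, luminescence. Normalized to DMSO and media-only wells.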
TDP1 cell noCPT: qHTS for Inhibitors of human tyrosyl-DNA phosphodiesterase 1 (TDP1): qHTS in cells in absence of CPT | Potency, µM (doses to about 46.2 µM), without a hit: top-dose activity change, negative = growth inhibition, usual class: inhibitors | AID 686978, 2013 | DT40 Tdp1-/- hTDP1 cells, no CPT, ATP luminescence, 48 h | hit rate 15% among 420,000; also: potency is read from the fitted curve at half-maximal effect; nearly all actives have a fitted effect of over 55% in size
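No-CPT arm: Tdp1-/-;hTDP1 DT40 cells (400/well) plus compounds, incubated ≥48 hr at 37 °C. Readout CellTiter-Glo luminescence.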
HT1080 IDH1KD tx: qHTS for induction of synthetic lethality in tumor cells producing 2HG: qHTS for the HT-1080-IDH1KD cell line; HT-1080 IDH1 knockdown viability, ATP luminescence, 48 h; Potency, µM (titrated, usually from 46.1 µM), for inactives: at the highest dose activity, negative = toxicity, usual class: cytotoxic; hit rate 2% among 360,000;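 also: potency is read from the fitted curve at half-maximal effect; 0% = DMSO wells and -100% = cell-free medium wells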
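Cytotoxicity counter-line: IDH1KD HT-1080, 48 h, CellTiter-Glo. Curves classed by r2, magnitude and activity.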
* hit, by the source's call; ? = inconclusive; . = not tested or not shown; [ ] = remark or other dose. Unless noted, calls follow the shape of the dose curve; as a rule, active = well fitted curve in the direction sought with a large enough effect; inconclusive = small, poorly fitted or top-dose-only effect, or another doubt; inactive = no such curve, though single readings can be large; an effect the other way counts as inactive or inconclusive. Unless noted, % is scaled to controls: 0 for no effect and ±100 for the full control effect.

SMILES	TDP1 cell CPT	IL-1B inflam inh	ALOX12 inh	HT1080-NT tox	TDP1 cell noCPT	HT1080 IDH1KD tx
COc1ccc(-n2c(SCC(=O)NCC3CCCO3)nc3ccccc3c2=O)cc1Cl (stereo not given)	8.2µM*	-10	10%	-3%	21µM*	1%
COc1ccc(C)cc1NC(=O)CSc1ccc(-c2sc(C)nc2C)nn1	13µM*	?	20%	-1%	?	-13%
NCCCn1c(C(=O)c2cc(Cl)c(N)c(Cl)c2)c2ccc([N+](=O)[O-])cc2[n+]1[O-]	0.65µM*	0	-27%	?	0.52µM*	-21%
CC(C)(C)NC(=O)C(c1ccc(C#N)cc1)n1c(=O)c(-c2ccco2)nc2ccccc21 (stereo not given)	?	-18	?	-1%	?	-5%
Cc1cnc(C)n1C1CCN(C(=O)CCn2cccn2)CC1	.	.	69%	.	.	.
Cc1ccc(NC(=O)CCc2ncc(-c3c(F)cccc3F)o2)cc1C	.	.	-5%	.	.	.
O=C(c1cc(-c2ccc(Br)cc2)nc2ccccc12)N1CCN(c2ccccc2O)CC1	?	-62*	-29%	?	?	?
O=C(N[C@H]1CO[C@H]2[C@@H]1OC[C@@H]2n1nnnc1Oc1ccc2c(c1)OCO2)c1ccc(C(F)(F)F)cc1	.	.	-3%	.	.	.
NC(=S)N=Nc1ccc(O)cc1	21µM*	0	?	-2%	18µM*	0%
COc1ccc(C(=O)c2c3ccc(C(F)(F)F)cc3[n+]([O-])n2CCCC(N)=O)cc1	1%	-2	-26%	-2%	-16%	-2%
COc1ccc(CNC(=O)CCCN2C(=O)CSc3c2c(C)nn3-c2ccccc2)cc1	?	.	-20%	.	?	.
CCOC(=O)N(C)c1c(CC)nc2c(OCc3ccc(Cl)cc3Cl)cccn12	?	0	-27%	?	23µM*	?
COc1ccc(/C=N/NC(=O)c2ccco2)cc1Cn1nc(C)cc1C	-2%	19	-15%	3%	-21%	9%
COCCc1noc([C@@H]2CN(Cc3ccoc3)C[C@H]2CO)n1	.	.	-2%	.	.	.
N#C/C(=C/c1ccc(O)c(O)c1)c1nc2ccccc2[nH]1	?	10	7.9µM*	-1%	?	-5%
COc1ccc(/C=C/C(=O)NC2CCCCCCCCCCC2)cc1	.	.	2%	.	.	.
O=c1[nH]c(CN2CCN(Cc3cccs3)CC2)nc2scc(-c3ccc(F)cc3)c12	.	.	10%	.	.	.
Cc1cc(C)c2c(=O)cc(C(=O)N(Cc3ccccc3)Cc3ccco3)oc2c1	.	.	-11%	.	.	.
O=C(Nc1ccccc1)N1CCN(c2ccc(F)cc2)CC1	?	?	27%	25%	?	16%
O=C(CN1C(=O)c2ccccc2C1=O)OCC(=O)N1CCc2ccccc2C1	-11%	34	0%	-2%	0.0092µM*	-1%
Cc1ccc2oc(=O)n(CCNC(=O)Nc3ccc(Cl)cc3)c2c1	23µM*	.	-23%	.	16µM*	.
COCCNC(=O)C1(C)CCCN(Cc2cc(-c3ccccc3)n(C)n2)C1 (stereo not given)	?	17	-3%	5%	?	1%
COc1cc2c(cc1OC)C(Cc1ccccc1[N+](=O)[O-])=NCC2	?	12	?	-1%	23µM*	-1%
Cc1ccc(OCCOc2ccc(Br)cc2/C=C(/C#N)c2ccccc2)cc1	.	.	-5%	.	.	.
COc1ccc(CCNC(=O)CCCn2c(=O)c3cccn3c3ccc(F)cc32)cc1OC	15µM*	.	-25%	.	12µM*	.
SMILES	TDP1 cell CPT	IL-1B inflam inh	ALOX12 inh	HT1080-NT tox	TDP1 cell noCPT	HT1080 IDH1KD tx
COc1ccc2nc(N(CCN(C)C)C(=O)c3ccc4c(c3)OCCO4)sc2c1	6%	-10	?	0%	8%	3%
Cc1ccc(-n2c(Cl)c(Cl)nc(Cl)c2=O)cc1	0.29µM*	-97*	.	2.6µM*	0.92µM*	2.9µM*
CCOc1cc(CNCCO)cc(Br)c1OCc1ccc(Cl)cc1Cl	16µM*	-101*	4%	?	15µM*	21µM*
CCC(C(=O)OC)n1nnc2sc(-c3ccccc3)cc2c1=O (stereo not given)	?	.	-21%	.	15µM*	.
CCOc1cc(C#N)ccc1OCc1ccccc1	.	.	4%	.	.	.
N#Cc1c(-c2ccccc2)c(-c2ccccc2)nn(CC(=O)NNC(=O)Nc2ccc(Cl)c(Cl)c2)c1=O	?	8	66%	21µM*	?	15µM*
CCOC(=O)N1CCN(C(=O)c2ccc3c(c2)N(Cc2ccccc2)CCS3)CC1	?	7	-1%	3%	26µM*	1%
C[C@@H]1CN([C@@H](C)CO)S(=O)(=O)c2ccc(Br)cc2O[C@H]1CN(C)Cc1ccccc1F	15µM*	-23	-8%	?	10µM*	?
Cc1ccc(-n2c(SCC(N)=O)nc3c(c2=O)C2(CCCC2)Cc2ccccc2-3)cc1	-25%	-63*	-8%	-6%	?	-4%
COc1cc(OC)c2cc(-c3ccncc3)cnc2c1	24µM*	.	?	.	27µM*	.
Cc1ccc(-n2nnnc2Sc2nc([N+](=O)[O-])nn2C)cc1C	?	-77*	42%	-24%	?	?
C[C@@H](CO)NC(=O)[C@H]1O[C@@H](n2cnc3c(N)ncnc32)[C@H](O)[C@@H]1O	-1%	-3	.	0%	2%	15%
CCc1cc2c(NCc3ccccc3)nc(C)nc2s1	16µM*	-5	?	-19%	8.2µM*	-29%
COC(=O)c1cc2c(C)[nH]c(C)c2cc(C(=O)OC)c1=O	7.3µM*	-19	-4%	0%	6.5µM*	1%
S=C(NCc1cccnc1)Nc1ccc(Oc2ccccc2)cc1	?	0	?	-14%	?	-9%
CSC1=N/C(=C\c2cc(C(C)(C)C)c(O)c(C(C)(C)C)c2)C(=O)S1	.	.	-67%	.	.	.
O=C(NNC(=S)Nc1ccc(F)cc1)c1ccccc1	.	.	23%	.	.	.

Assay outcomes as filed in PubChem BioAssay.
